# PubChem BioAssay AID555 (SRMLSC, 2006)
# The whole screen tested about 65,000 compounds, of which about 320 (0.49%) were called active.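 Rule for the calls: active = ranked among the strongest by inhibition in the single 10 µM screen, a fixed top-ranked set picked for dose follow-up; inactive = the rest, inconclusive results apart.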 The sample as a whole holds a higher share of actives than the screen did.
# Test system: mevalonate kinase [Streptococcus pneumoniae D39]
# Assay: pneumococcal mevalonate kinase activity blockers – biochemical, PK/LDH-coupled NADH absorbance, primary screen (AID 555)
# Settings: purified MK, PK/LDH-coupled NADH absorbance 340 nm, at 10 µM, stronger effect = higher value
# [1] = measured here: pilot screen replicates
Compound,inhibition,inhibition [1]
CC(C)c1ccc(O)c(CN2CCN(c3ccccc3)CC2)c1,0% (inactive),
CN1CCN(Cc2ccccc2C(F)(F)F)CC1,6% (inactive),
COc1ccc(CN2CCN(c3ccccc3F)CC2)c(OC)c1,43% (active),1.5%
CCC(=NCc1ccco1)c1c(O)n(Cc2ccccc2)c(=O)[nH]c1=O,12% (inactive),
CCOC(=O)c1c(-c2ccccc2)oc2ccc(OC(=O)N(C)C)cc12,0% (inactive),
CCN1CCN(C(=O)Cc2coc3cc(C)cc(C)c23)CC1,5% (inactive),
CC(=NCC1CCCO1)c1c(O)n(-c2ccccc2)c(=O)[nH]c1=O (configuration not stated),4% (inactive),
Fc1cccc(F)c1CN1CCN(Cc2c(F)cccc2F)CC1,2% (inactive),
COC(=O)COc1cc(C)cc2oc(=O)c3c(c12)CCCC3,6% (inactive),
COc1ccccc1CN1CCN(C(=O)Cc2ccccc2)CC1,53% (active),0%
